# What was measured:
# Experiment in all cases: DAPPL (digital affinity profiling via proximity ligation, sequencing); 10 mM Tris-HCl pH 7.5, 50 mM NaCl, 1 mM DTT, 4% glycerol, room temperature, 30 min; GST-TFs on glutathione beads, 16-mer random dsDNA library, 0.1% formaldehyde crosslink after washing; high values mean tight binding
# FEV = target: T1, FEV (Homo sapiens, UniProt Q99581 1-238); details: protein: recombinant; tags: N-terminal GST; dsDNA, one strand shown
# T1 sequence: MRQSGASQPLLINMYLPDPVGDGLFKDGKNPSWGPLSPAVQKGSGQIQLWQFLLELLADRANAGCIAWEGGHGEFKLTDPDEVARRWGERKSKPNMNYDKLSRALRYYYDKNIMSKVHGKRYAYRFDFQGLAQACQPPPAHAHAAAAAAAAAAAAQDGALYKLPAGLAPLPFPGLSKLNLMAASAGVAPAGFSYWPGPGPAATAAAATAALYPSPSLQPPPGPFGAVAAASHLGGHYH
# In short: (§1)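 Yeast served to express human transcription factors as GST fusions, which were then captured on glutathione beads and labelled with DNA barcodes. Pooled with a tag-only sample, they were incubated with 200 nmole of a 16-mer random double-stranded DNA library for 30 min at room temperature in Tris/NaCl/DTT/glycerol buffer, washed, crosslinked with 0.1% formaldehyde, ligated by proximity, amplified by PCR and sequenced. Dividing each hexamer's read frequency for a factor by its frequency for the tag-only sample gives the binding signal.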
# ETV5 = ETV5 (Homo sapiens, UniProt P41161 1-510); details: protein: recombinant; tags: N-terminal GST; dsDNA, one strand shown
# Sequence of ETV5 (P41161 whole entry): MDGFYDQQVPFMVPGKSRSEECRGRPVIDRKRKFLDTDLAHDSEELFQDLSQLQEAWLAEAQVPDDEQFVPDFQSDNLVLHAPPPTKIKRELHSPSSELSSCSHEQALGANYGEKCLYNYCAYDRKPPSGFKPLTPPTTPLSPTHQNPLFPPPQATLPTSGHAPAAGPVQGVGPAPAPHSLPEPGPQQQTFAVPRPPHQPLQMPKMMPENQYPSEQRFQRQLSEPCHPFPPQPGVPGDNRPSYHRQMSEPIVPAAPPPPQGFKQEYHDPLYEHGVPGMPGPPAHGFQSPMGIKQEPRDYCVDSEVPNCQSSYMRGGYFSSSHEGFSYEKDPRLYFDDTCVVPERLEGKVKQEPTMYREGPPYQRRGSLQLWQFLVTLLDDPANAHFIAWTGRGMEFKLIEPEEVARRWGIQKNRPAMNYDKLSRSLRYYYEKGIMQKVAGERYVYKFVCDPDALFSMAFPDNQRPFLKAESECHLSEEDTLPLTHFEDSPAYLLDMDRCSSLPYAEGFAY
# In short: as §1
# HSF1 = HSF1 (Homo sapiens, UniProt Q00613 1-529); details: protein: recombinant; tags: N-terminal GST; chain copies: 3; dsDNA, one strand shown
# Sequence of HSF1 (Q00613 whole entry): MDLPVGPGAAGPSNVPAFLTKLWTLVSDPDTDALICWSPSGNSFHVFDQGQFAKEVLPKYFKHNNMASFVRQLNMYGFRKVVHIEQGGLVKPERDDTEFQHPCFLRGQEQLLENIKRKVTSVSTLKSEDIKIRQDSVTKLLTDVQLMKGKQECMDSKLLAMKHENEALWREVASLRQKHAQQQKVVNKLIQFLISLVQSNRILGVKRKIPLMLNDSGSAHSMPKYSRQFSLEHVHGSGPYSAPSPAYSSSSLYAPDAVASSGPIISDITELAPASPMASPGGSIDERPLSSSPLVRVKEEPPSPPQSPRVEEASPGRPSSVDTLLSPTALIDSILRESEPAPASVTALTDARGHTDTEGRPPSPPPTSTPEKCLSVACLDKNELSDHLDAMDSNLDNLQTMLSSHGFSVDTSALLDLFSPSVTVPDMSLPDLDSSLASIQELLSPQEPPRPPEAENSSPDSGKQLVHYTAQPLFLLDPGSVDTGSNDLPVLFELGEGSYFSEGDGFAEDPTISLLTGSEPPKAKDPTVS
# In short: as §1
# SPIC = target: T2, SPIC (Homo sapiens, UniProt Q8N5J4 1-248); details: protein: recombinant; tags: N-terminal GST; dsDNA, one strand shown
# T2 sequence: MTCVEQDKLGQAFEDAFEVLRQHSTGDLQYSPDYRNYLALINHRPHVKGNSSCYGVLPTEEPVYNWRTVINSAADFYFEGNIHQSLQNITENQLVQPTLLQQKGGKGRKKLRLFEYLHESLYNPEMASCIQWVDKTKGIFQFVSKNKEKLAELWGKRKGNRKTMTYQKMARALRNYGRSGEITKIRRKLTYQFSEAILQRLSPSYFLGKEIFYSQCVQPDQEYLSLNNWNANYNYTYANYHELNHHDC
# In short: as §1
# ELF4 = ELF4 (Homo sapiens, UniProt Q99607 1-663); details: protein: recombinant; tags: N-terminal GST; dsDNA, one strand shown
# Sequence of ELF4 (Q99607 whole entry): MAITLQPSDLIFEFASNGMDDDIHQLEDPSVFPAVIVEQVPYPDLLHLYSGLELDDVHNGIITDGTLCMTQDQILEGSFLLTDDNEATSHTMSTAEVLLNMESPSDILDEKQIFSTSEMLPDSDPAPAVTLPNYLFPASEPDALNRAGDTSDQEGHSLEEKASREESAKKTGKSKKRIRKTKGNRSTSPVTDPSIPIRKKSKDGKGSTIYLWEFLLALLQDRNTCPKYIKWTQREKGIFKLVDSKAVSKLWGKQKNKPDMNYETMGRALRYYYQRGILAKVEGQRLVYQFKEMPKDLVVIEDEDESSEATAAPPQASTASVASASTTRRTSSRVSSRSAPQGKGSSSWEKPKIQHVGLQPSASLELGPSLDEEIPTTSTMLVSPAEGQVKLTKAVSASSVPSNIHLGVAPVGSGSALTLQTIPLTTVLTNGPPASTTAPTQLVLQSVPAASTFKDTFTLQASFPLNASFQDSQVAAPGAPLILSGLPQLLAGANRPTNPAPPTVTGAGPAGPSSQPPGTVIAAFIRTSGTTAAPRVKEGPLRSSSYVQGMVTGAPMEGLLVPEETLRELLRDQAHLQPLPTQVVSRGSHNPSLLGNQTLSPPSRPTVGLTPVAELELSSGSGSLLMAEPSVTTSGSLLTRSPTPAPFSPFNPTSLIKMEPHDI
# In short: as §1
# ELK4 = target: T3, ELK4 (Homo sapiens, UniProt P28324-2 1-405); details: protein: recombinant; tags: N-terminal GST; dsDNA, one strand shown
# T3 sequence: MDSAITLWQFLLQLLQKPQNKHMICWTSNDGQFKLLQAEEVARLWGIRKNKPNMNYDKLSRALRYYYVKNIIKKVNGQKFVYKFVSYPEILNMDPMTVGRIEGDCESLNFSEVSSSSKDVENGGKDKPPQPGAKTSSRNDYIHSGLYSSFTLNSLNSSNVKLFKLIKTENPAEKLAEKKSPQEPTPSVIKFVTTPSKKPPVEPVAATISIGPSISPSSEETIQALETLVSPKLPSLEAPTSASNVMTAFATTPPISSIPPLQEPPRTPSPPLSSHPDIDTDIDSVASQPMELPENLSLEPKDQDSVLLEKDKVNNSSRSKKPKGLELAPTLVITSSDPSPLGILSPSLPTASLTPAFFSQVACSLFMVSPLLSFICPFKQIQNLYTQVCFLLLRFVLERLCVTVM
# In short: as §1
# ETV2 = target: T4, ETV2 (Homo sapiens, UniProt O00321 1-342); details: protein: recombinant; tags: N-terminal GST; dsDNA, one strand shown
# T4 sequence: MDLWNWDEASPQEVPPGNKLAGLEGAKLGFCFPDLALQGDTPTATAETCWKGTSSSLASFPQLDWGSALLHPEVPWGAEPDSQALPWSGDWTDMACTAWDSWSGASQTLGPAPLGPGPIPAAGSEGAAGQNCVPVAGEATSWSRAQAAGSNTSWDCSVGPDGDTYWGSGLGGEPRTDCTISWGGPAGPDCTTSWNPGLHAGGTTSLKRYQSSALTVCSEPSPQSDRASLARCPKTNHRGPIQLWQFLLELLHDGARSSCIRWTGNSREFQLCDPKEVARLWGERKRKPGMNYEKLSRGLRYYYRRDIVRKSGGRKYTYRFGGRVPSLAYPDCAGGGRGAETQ
# In short: as §1
# ELF3 = target: T5, ELF3 (Homo sapiens, UniProt P78545 1-371); details: protein: recombinant; tags: N-terminal GST; dsDNA, one strand shown
# T5 sequence: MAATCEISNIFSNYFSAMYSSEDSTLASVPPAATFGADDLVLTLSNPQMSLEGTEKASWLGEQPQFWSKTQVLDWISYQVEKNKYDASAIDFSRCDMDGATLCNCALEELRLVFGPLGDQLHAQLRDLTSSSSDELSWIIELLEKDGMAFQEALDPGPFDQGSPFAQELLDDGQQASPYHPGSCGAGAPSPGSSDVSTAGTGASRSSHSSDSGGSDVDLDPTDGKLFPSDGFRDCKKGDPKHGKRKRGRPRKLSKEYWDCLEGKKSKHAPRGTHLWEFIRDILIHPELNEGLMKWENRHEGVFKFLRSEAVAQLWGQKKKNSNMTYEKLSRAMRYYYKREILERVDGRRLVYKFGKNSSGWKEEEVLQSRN
# In short: as §1
# CRX = CRX (Homo sapiens, UniProt O43186 1-299); details: protein: recombinant; tags: N-terminal GST; dsDNA, one strand shown
# Sequence of CRX (O43186 whole entry): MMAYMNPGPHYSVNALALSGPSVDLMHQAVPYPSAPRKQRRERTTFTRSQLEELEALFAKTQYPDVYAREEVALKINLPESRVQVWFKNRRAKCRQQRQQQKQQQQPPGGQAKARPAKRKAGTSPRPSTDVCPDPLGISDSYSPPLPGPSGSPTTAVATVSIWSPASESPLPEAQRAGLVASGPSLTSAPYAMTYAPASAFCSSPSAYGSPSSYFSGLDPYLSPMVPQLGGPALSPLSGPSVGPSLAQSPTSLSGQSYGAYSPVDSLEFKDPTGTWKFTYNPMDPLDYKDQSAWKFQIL
# In short: as §1
# ETV1 = ETV1 (Homo sapiens, UniProt P50549 1-477); details: protein: recombinant; tags: N-terminal GST; dsDNA, one strand shown
# Sequence of ETV1 (P50549 whole entry): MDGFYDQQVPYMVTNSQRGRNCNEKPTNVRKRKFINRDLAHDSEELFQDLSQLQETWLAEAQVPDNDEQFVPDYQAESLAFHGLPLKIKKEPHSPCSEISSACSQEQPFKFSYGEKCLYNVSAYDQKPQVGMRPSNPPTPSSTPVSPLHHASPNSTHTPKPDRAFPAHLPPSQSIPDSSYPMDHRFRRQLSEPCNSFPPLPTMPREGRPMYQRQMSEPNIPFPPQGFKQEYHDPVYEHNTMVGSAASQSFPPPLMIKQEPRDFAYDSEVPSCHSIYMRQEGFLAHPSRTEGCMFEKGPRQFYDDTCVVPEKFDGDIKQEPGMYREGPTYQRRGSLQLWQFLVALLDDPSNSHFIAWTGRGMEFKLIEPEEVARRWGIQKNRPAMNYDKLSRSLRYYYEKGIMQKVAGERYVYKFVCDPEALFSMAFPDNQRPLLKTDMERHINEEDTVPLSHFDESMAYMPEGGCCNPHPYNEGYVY
# In short: as §1
sequence,measurement,setting,value
CAATAT,binding signal,FEV,"1.25 fold enrichment (6-mer frequency, TF over GST control)"
same,binding signal,ETV5,"1.33 fold enrichment (6-mer frequency, TF over GST control)"
same,binding signal,HSF1,"1.11 fold enrichment (6-mer frequency, TF over GST control)"
same,binding signal,SPIC,"1.23 fold enrichment (6-mer frequency, TF over GST control)"
same,binding signal,ELF4,"1.28 fold enrichment (6-mer frequency, TF over GST control)"
same,binding signal,ELK4,"1.31 fold enrichment (6-mer frequency, TF over GST control)"
same,binding signal,ETV2,"1.29 fold enrichment (6-mer frequency, TF over GST control)"
same,binding signal,ELF3,"1.28 fold enrichment (6-mer frequency, TF over GST control)"
same,binding signal,CRX,"1.15 fold enrichment (6-mer frequency, TF over GST control)"
same,binding signal,ETV1,"1.27 fold enrichment (6-mer frequency, TF over GST control)"
